Among all 5,500 compounds or so, about 2,000 (36%) were called active. Roughly 18% stayed inconclusive and do not appear here. Rule as the data show it: active = normalized growth mostly below about 0.91 (no sharp cut-off); inconclusive = no clear call, values can overlap the other calls; inactive = mostly above about 0.92. This is one part of the list.
Assay: chemical genetic growth profiling, strain panel (AID 1159580);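 also: tested at 20 µM; growth read once vehicle control cultures reached saturation at 30 °C; 1 = growth at the plate median or of vehicle wells; lower values mean less growth of the strain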
Conditions: growth OD
[1] = S. cerevisiae deletion strains, locus YAL013W, strain DEP1, active compounds read low
[2] = S. cerevisiae deletion strains, locus YBR229C, strain ROT2, active compounds read low
[3] = S. cerevisiae deletion strains, locus YCL061C, strain MRC1, active compounds read low
[4] = S. cerevisiae deletion strains, locus YDL101C, strain DUN1, active compounds read low
[5] = S. cerevisiae deletion strains, locus YDR150W, strain NUM1, active compounds read low
[6] = S. cerevisiae deletion strains, locus YEL061C, strain CIN8, active compounds read low
[7] = S. cerevisiae deletion strains, locus YGR078C, strain PAC10, active compounds read low
[8] = S. cerevisiae deletion strains, locus YGR229C, strain SMI1, active compounds read low
[9] = S. cerevisiae deletion strains, locus YHR030C, strain SLT2, active compounds read low
[10] = S. cerevisiae deletion strains, locus YHR087W, strain rtc3, active compounds read low
[11] = S. cerevisiae deletion strains, locus YJL187C, strain SWE1, active compounds read low
[12] = S. cerevisiae deletion strains, locus YJR043C, strain POL32, active compounds read low
[13] = S. cerevisiae deletion strains, locus YJR075W, strain HOC1, active compounds read low
[14] = S. cerevisiae deletion strains, locus YKL190W, strain CNB1, active compounds read low
[15] = S. cerevisiae deletion strains, locus YLR039C, strain RIC1, active compounds read low
[16] = S. cerevisiae deletion strains, locus YLR058C, strain SHM2 (second series), active compounds read low
[17] = S. cerevisiae deletion strains, locus YLR085C, strain ARP6, active compounds read low
[18] = S. cerevisiae deletion strains, locus YLR262C, strain YPT6, active compounds read low
[19] = S. cerevisiae deletion strains, locus YML094W, strain GIM5, active compounds read low
[20] = S. cerevisiae deletion strains, locus YMR219W, strain ESC1, active compounds read low
[21] = S. cerevisiae deletion strains, locus YMR263W, strain SAP30, active compounds read low
[22] = S. cerevisiae deletion strains, locus YNL153C, strain GIM3, active compounds read low
[23] = S. cerevisiae deletion strains, locus YNL298W, strain CLA4 (second series), active compounds read low
[24] = S. cerevisiae deletion strains, locus YNL322C, strain KRE1, active compounds read low
[25] = S. cerevisiae deletion strains, locus YNR030W, strain Alg12, active compounds read low
[26] = S. cerevisiae deletion strains, locus YPL055C, strain LGE1, active compounds read low
[27] = S. cerevisiae deletion strains, locus YPL241C, strain CIN2, active compounds read low
[28] = S. cerevisiae deletion strains, locus YPR135W, strain CTF4, active compounds read low
[29] = S. cerevisiae deletion strains, locus YNL128W, strain TEP1, active compounds read low

Measured: normalized growth

CCO/C=C1\SC(=S)N(CCc2ccccc2)C1=O
active: [2] 0.898 | [3] 0.882 | [6] 0.66 | [7] 0.919 | [8] 0.893 | [9] 0.149 | [10] 0.847 | [11] 0.897 | [13] 0.843 | [14] 0.736 | [15] 0.166 | [16] 0.898 | [17] 0.181 | [18] 0.193 | [20] 0.906 | [23] 0.561 | [24] 0.926 | [28] 0.305
inactive: [1] 0.969 | [4] 0.973 | [5] 0.986 | [12] 0.961 | [19] 0.882 | [21] 0.962 | [22] 0.936 | [25] 0.929 | [26] 0.975 | [27] 0.969

COc1ccc(OC)c(S(=O)(=O)Oc2ccc(C#N)cc2)c1
inactive: [1] 0.997 | [2] 0.994 | [3] 1.02 | [4] 0.984 | S. cerevisiae deletion strains, locus YDL134C, strain PPH21, active compounds read low 1.01 | [5] 0.98 | [6] 0.956 | [7] 0.994 | [8] 0.968 | [9] 0.937 | [10] 0.968 | [12] 0.981 | [13] 1 | [15] 1.09 | [16] 0.992 | [17] 0.93 | [18] 1.09 | [19] 0.981 | [20] 1.01 | [21] 0.992 | [29] 1 | [22] 0.977 | [23] 0.972 | [24] 1 | [25] 0.973 | [26] 0.961 | [27] 0.987 | [28] 0.924

Cc1ccc(OS(=O)(=O)c2ccc(C#N)cc2)c(Br)c1
active: [9] 0.62 | [15] 0.712 | [18] 0.796 | [28] 0.628 | S. cerevisiae strains, strain wild type, active compounds read low 0.907
inactive: [1] 0.954 | [2] 1 | [4] 0.954 | [5] 0.973 | [6] 0.934 | [7] 0.976 | [11] 1.02 | [12] 0.979 | [13] 0.953 | [16] 0.997 | [17] 0.784 | [19] 0.957 | [20] 0.985 | [21] 0.966 | [29] 0.969 | [22] 0.96 | [23] 0.881 | [24] 0.981 | [25] 0.918 | S. cerevisiae deletion strains, locus YOL006C, strain TOP1, active compounds read low 0.765 | [26] 0.936 | [27] 0.927

COc1ccc(OC)c(S(=O)(=O)Nc2ccc(C#N)cc2)c1
inactive: [1] 0.978 | [2] 1.01 | [4] 1 | [5] 0.998 | [6] 1.02 | [7] 1.02 | [8] 1 | [9] 1.01 | [10] 1.01 | [11] 1 | [12] 0.989 | [13] 1.01 | [14] 0.996 | [15] 0.993 | [16] 1 | [17] 1.04 | [18] 0.953 | [19] 1.03 | [20] 1 | [21] 0.997 | S. cerevisiae deletion strains, locus YMR307W, strain GAS1, active compounds read low 1.05 | [22] 0.998 | [23] 1 | [24] 0.993 | [25] 1.02 | [26] 1.02 | [27] 1.02 | [28] 0.951
